Screens: PubChem, National Center for Advancing Translational Sciences (NCATS)
The full list was thinned out, with hits kept by preference.
MARV entry inh = Marburg virus entry inhibition; Potency, µM (doses to about 37.8 µM), inactives show at the highest dose activity change, negative = inhibition, hits mostly inhibitors; AID 540276; Marburg virus pseudotyped entry inhibition, cell reporter; 1.8% of 300,000 active; calls by dose curve; tested in HEK293 cells; note: potency is the fitted concentration of half-maximal effect; % is set by controls: 0 for no effect and ±100 for the full control effect
Lassa entry inh = inhibitors of Lassa virus binding or cell entry; Lassa virus pseudotype entry inhibition, cell reporter; Potency, µM (top dose mostly 37.9 µM), inactives show at the highest dose activity change, negative = inhibition, usual class: inhibitors; 1.2% of 300,000 active; calls by dose curve; tested in HEK293 cells; note: potency is the fitted concentration of half-maximal effect; % is set by controls: 0 for no effect and ±100 for the full control effect; nearly all actives have a fitted effect of over 50% in size
Shiga inhibitor = blocks Shiga toxin action in Vero cells; Vero cells, Shiga toxin protein synthesis inhibition reporter; inhibition, % at 38.7 µM; 9.2% of 290,000 active; in the data active = inhibition mostly above about 28%, no sharp cut-off; inactive = mostly below about 43%; note: 0% is about no effect
AMA1 RON2 block = AMA1-RON2 (P. falciparum) interaction inhibition. 0.2% of 360,000 active. AlphaScreen AMA1-biotinylated RON2 peptide binding. Potency, µM (titrated, usually from 58.2 µM), for the others: top-dose activity change, negative = inhibition, actives largely listed as inhibitors; active = well fitted inhibition curve with a large enough effect; inconclusive = small, poorly fitted or top-dose-only effect; inactive = no such curve, though single readings can be large or run the other way;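 note: potency is the fitted concentration of half-maximal effect; 0% = vehicle wells and -100% = peptide control; nearly all actives have a fitted effect of over 45% in size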
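AMA1 (3D7) with his tag at 25 nM final met compounds first, then biotinylated RON2 peptide at 25 nM; detection used donor plus acceptor beads, 10 µg/mL apiece, read by AlphaScreen after 30 min at room temperature.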
CHX counter = counter-screen for Shiga toxin inhibitors: cycloheximide protein synthesis inhibition. cell reporter, cycloheximide protein synthesis inhibition counterscreen. max response, %. 12% of 300,000 active. AID 2314; in the data active = max response mostly above about 13%, no sharp cut-off; inactive = mostly below about 14%; note: read at 38.3 µM for the half of the compounds with a filed dose; 0% is about no effect
* hit, by the source's call; ? = inconclusive; · = no result shown; + = active, no number; ! = a repeat was not active; [ ] = remark or other dose.

SMILES	MARV entry inh	Lassa entry inh	Shiga inhibitor	AMA1 RON2 block	CHX counter
COc1ccc(C(=O)OCC(=O)NCCN2C(=O)CSC2=O)cc1	0.5%[46.1 µM]	10.2%	-9.2	6.9%	-1.8
Cc1ccc(C(=O)c2oc3ccccc3c2NC(=O)COc2ccccc2C)cc1	0.8%[46.1 µM]	-5.9%[46.1 µM]	·	·	·
O=C(NCc1ccccc1)C(=O)NCC1COc2ccccc2O1 (stereo not given)	-21.7%[46.1 µM]	?	3.5	1.7%	-2.5
CCCC(=O)NC(c1ccc(N(C)C)cc1)c1ccc2cccnc2c1O (stereo not given)	?	?	8.5	-88.4%	5.7
Oc1[nH]c2ccc(Br)cc2c1N=NC(=S)Nc1ccc(F)cc1	?	?	-8.2	64.3%	-2.7
CC(=O)NCc1ccc(-c2nc3ccccc3s2)cc1	?	?	57.8*	-5.1%	39.0*
O=C(CCCNc1ccccc1)N/N=C/c1cccs1	?	-17.7%	-2.7	-14.8%	-4.2
C[C@@H](c1ccccc1)N1C[C@H]2CCCN2c2cc(Br)ccc2S1(=O)=O	·	?	·	-2.8%	·
O=C(Nc1ccc2[nH]ccc2c1)c1ccccc1	6.31µM*	2.82µM*	31.6	9.5%	26.6*
O=C(NNC(=O)c1ccc(-c2ccccc2)cc1)c1ccccc1	18.1%	12.5%	67.0*	12.9%	20.4*
CCCc1n[nH]c2c1C(=O)CC(C)(C)C2	2.0%[46.1 µM]	0.1%	6.9	6.6%	-3.7
C[C@@H](NC(=O)[C@@H]1CCCN1C(=O)OC(C)(C)C)c1ccccc1	·	·	·	-9.3%	·
Cc1ccc(S(=O)(=O)N(C)C[C@H]2OCCCC[C@@H](C)Oc3ccc(NC(=O)Cc4ccccc4)cc3C(=O)N([C@H](C)CO)C[C@@H]2C)cc1	·	·	·	-1.2%	·
CCOc1ccccc1NC(=O)C(=O)N/N=C/c1cc(Br)ccc1O	2.51µM*	1.58µM*	8.5	6.9%	-6.0
CCC(=O)NC(c1ccc(C)cc1)c1ccc2cccnc2c1O (stereo not given)	3.16µM*	11.2µM*	2.5	-48.5%	12.5
CCN(CC)S(=O)(=O)c1ccc2c(c1)nc(SCC(=O)N1CCCCCC1)n2-c1ccc(OC)cc1	?	?	-3.9	-9.3%	-3.3
C/C(=N\O)c1ccc2[nH]ccc2c1	?	-5.8%	37.6	8.7%	15.1*
CC1=C(C(=O)Nc2ccc(C)cc2C)C(C(C)C)n2nc(SCc3ccccc3Cl)nc2N1 (stereo not given)	-2.6%[46.1 µM]	4.9%[46.1 µM]	·	·	·
Cc1cccc(C(=O)O)c1NC(=O)Cc1cccc2ccccc12	-0.5%[46.1 µM]	-8.9%[46.1 µM]	-10.1	10.0%	-2.7
N=c1c2c(n(Cc3ccccc3)c3c1CCC3)CCC2	?	1.58µM*	-13.0	3.6%	-1.3
O/N=C1\CCSc2ccc(F)cc21	·	·	57.8*	3.9%	32.8*
COC(=O)CSc1nnc(-c2ccccc2OC)o1	-0.2%	-2.3%	-6.0	5.8%	9.2
C(=N\N1CCN(c2ccccc2)CC1)/c1ccccc1	?	1.6%	21.0	?	13.8
Cc1nnc(SCC(=O)Nc2nc3ccccc3s2)n(N)c1=O	12.5%	5.2%	-2.6	12.9%	-2.3
CCC(=NCc1ccco1)c1c(O)n(-c2ccc(Cl)cc2)c(=O)[nH]c1=O	?	?	-2.7	-2.4%	1.3
SMILES	MARV entry inh	Lassa entry inh	Shiga inhibitor	AMA1 RON2 block	CHX counter
O=C(CN1C(=O)COc2ccccc21)NCCc1ccc(Cl)cc1	·	-16.6%[46.1 µM]	·	·	·
CCOc1ccc(Cl)cc1-c1cc(C(=O)NCc2ccccc2OC)[nH]n1	·	·	·	9.8%	·
NC(=O)c1ccccc1NC(=O)CN1CCCCCC1	0.4%[46.1 µM]	?	19.2	0.7%	11.2
CC(C)c1ccc2c(c1)CCC1C(C)(CN)CCCC21C (stereo not given)	10µM*	?	21.1	5.8%	-4.5
Cc1nnc(NC(=O)CSc2nc3ccccc3[nH]2)s1	18.8%[46.1 µM]	6.5%[46.1 µM]	9.2	-0.2%	16.0*
Cc1ccc(S(=O)(=O)CCC(=O)OCc2nnc(-c3ccc([N+](=O)[O-])cc3)o2)cc1	-0.6%	1.4%	·	12.1%	·
CC1(C)Cc2c(cnn2-c2ccccc2)C(=O)/C1=N\NC(=O)c1ccccc1	?	-11.4%	-4.9	-2.5%	1.7
CCOC(=O)c1ccc(NS(=O)(=O)c2cn(C)c(C)n2)cc1	·	-14.8%[46.1 µM]	·	·	·
Cc1ccc(NC(=O)c2ccc(S(=O)(=O)N3CCCCC3)cc2)nc1	·	·	·	1.0%	·
C/C(=N\NC(=O)c1nonc1N)c1cccs1	?	10.5%	+	36.4%	23.1*
O=C(NC1CCCC1)c1ccc(CN2CCOCC2)cc1	0.1%	18.4%	35.7	-9.2%	13.6
CC(C)c1ccc(NC(=S)NCCc2c[nH]c3ccccc23)cc1	3.5%	?	18.1	-1.0%	-1.5
CS(=O)(=O)N1CCN(c2ccc(NC(=O)c3cccnc3Cl)cc2)CC1	-0.9%	-0.1%	13.6	-4.7%	9.4
C(=C\c1ccccc1)/CN1CCN(C(c2nnnn2Cc2ccccc2)C2CC2)CC1 (stereo not given)	·	·	·	-2.5%	·
COc1ccc(C(=O)Nc2cccc(C(=O)NCc3ccco3)c2)cc1	-0.5%	?	20.8	-3.9%	12.1*
COc1ccc(/C=N/Nc2nc3ccccc3o2)cc1O	?	?	76.2	60.5%	35.6*
Cc1noc(NS(=O)(=O)c2ccc(N/C=C\C(=O)c3ccccc3)cc2)c1C	15.0%[46.1 µM]	3.1%	118.4*	5.7%	45.7*
c1ccc(-c2cc(-c3cc(-c4ccccc4)on3)no2)cc1	·	·	·	-2.0%	·
O=C(Nc1cccnc1)c1ccc(N2CCOCC2)c([N+](=O)[O-])c1	·	·	-2.1	2.4%	1.1
O=c1[nH]c(CN2CCN(S(=O)(=O)c3cccs3)CC2)nc2c(Br)cc(Br)cc12	-17.2%[46.1 µM]	-28.4%	-4.7	16.3%	-1.4
CCCCCCNC(=O)c1ccc(Br)o1	-2.2%	1.9%	+!	15.0%	33.1*!
CNc1cccc(-c2ccc(C(C)=O)s2)n1	·	·	·	23.3%	·
COc1ccc(C(C[N+](=O)[O-])C2(c3ccc(OC)c(OC)c3)C(=O)c3ccccc3C2=O)cc1 (stereo not given)	11.2µM*	15.8µM*	-9.9	?	-3.0
COc1ccc(NC(=O)C2(C)Cc3c(-c4cccc(NC(C)=O)c4)ccnc3O2)cn1 (stereo not given)	·	·	·	-4.2%	·
Cc1c(C(=O)C(=O)NCC2CCCO2)c2ccccc2n1C (stereo not given)	?	5.6%	1.4	5.0%	6.5
CC(C)(C)OC(=O)N[C@@H](CC(=O)OCc1ccccc1)C(=O)O	?	-27.6%	9.9	10.6%	-2.4
CCOc1ccc(N/C(SC)=C(/C#N)C(N)=O)cc1	-36.4%	20.8%[14.3 µM]	23.6	0.5%	-3.0
COc1cc(/C=C2\C(=N)N3N=C(S(C)(=O)=O)SC3=NC2=O)ccc1OS(=O)(=O)c1ccc(C)cc1	·	·	20.0	46.6%	23.8*
COC(=O)CC=C1c2ccc(F)cc2[C@@H](OC)[C@@H]1C	-11.0%[14.2 µM]	?	·	·	·
